Laboratory results as given in the supplement of paper PMC10849652.
About 7,900 targets were measured; listed, in parts, are those with a hit and a random draw of the rest. About 0.6% of all pairs of compound and target were hits. A number with no mark means an inactive call.

Tests used:
Experiment in all cases: log2 fold change, soluble protein after heating vs DMSO (PISA); higher = thermal stabilisation; K562 cells, 10 uM, 30 min; active = over 0.2 and 3.5 SD of the protein, either way, in both replicates (recomputed)
YWHAB = YWHAB (UniProt P31946)
Sequence of YWHAB (P31946 whole entry, looked up): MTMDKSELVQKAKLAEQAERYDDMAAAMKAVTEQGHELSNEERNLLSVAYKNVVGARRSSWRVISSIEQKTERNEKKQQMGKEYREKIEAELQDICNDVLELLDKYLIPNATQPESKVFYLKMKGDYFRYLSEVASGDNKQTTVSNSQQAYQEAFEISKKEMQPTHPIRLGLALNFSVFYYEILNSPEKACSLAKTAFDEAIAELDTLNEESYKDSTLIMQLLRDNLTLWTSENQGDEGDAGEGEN
Summary of the method: (§1)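 K562 cells at 2×10^6 cells/mL were given 10 μM compound for 30 min. Aliquots then went through 3 min of heating across 48°C-58°C, were pooled, and were extracted in PBS with 0.5% NP-40 at 4°C, and the supernatant after 21,000xg for 90 min was quantified by TMTpro 16plex LC-MS/MS with channel sums equalised. Thermal stability relative to control samples, from duplicates, is given as log2 fold change.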

YWHAQ = YWHAQ (UniProt P27348)
Sequence of YWHAQ (P27348 whole entry, looked up): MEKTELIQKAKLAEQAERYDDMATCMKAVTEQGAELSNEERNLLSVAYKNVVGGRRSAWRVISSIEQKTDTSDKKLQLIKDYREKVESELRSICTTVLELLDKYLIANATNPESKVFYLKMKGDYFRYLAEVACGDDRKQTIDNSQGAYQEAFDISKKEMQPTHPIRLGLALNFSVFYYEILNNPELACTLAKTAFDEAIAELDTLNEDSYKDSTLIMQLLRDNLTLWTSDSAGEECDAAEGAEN
Summary of the method: as §1

YWHAZ [1] = biological target: YWHAZ (UniProt E7ESK7)
Summary of the method: as §1

YWHAZ [2] = biological target: YWHAZ (UniProt P63104)
Sequence of YWHAZ (UniProt P63104) (P63104 whole entry, looked up): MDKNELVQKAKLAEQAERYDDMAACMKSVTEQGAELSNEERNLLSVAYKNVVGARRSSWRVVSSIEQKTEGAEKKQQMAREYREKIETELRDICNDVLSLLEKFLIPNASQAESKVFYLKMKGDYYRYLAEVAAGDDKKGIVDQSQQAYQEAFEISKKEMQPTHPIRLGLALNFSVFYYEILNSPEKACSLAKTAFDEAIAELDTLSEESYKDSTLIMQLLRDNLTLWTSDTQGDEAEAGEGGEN
Summary of the method: as §1

YY1 = YY1 (UniProt P25490)
Summary of the method: as §1

ZADH2 = ZADH2 (UniProt Q8N4Q0)
Sequence of ZADH2 (Q8N4Q0 whole entry, looked up): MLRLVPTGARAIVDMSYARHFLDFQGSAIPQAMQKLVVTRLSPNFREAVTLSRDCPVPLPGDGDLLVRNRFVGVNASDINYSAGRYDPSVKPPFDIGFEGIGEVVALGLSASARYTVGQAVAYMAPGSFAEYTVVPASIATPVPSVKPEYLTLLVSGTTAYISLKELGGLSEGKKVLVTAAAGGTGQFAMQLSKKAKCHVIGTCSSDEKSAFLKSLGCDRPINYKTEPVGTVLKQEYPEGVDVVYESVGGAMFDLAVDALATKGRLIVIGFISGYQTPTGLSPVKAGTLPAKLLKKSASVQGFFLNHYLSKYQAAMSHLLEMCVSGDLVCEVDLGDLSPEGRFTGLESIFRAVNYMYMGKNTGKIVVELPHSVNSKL
Summary of the method: as §1

ZBTB21 = ZBTB21 (UniProt Q9ULJ3)
Sequence of ZBTB21 (Q9ULJ3 whole entry, looked up): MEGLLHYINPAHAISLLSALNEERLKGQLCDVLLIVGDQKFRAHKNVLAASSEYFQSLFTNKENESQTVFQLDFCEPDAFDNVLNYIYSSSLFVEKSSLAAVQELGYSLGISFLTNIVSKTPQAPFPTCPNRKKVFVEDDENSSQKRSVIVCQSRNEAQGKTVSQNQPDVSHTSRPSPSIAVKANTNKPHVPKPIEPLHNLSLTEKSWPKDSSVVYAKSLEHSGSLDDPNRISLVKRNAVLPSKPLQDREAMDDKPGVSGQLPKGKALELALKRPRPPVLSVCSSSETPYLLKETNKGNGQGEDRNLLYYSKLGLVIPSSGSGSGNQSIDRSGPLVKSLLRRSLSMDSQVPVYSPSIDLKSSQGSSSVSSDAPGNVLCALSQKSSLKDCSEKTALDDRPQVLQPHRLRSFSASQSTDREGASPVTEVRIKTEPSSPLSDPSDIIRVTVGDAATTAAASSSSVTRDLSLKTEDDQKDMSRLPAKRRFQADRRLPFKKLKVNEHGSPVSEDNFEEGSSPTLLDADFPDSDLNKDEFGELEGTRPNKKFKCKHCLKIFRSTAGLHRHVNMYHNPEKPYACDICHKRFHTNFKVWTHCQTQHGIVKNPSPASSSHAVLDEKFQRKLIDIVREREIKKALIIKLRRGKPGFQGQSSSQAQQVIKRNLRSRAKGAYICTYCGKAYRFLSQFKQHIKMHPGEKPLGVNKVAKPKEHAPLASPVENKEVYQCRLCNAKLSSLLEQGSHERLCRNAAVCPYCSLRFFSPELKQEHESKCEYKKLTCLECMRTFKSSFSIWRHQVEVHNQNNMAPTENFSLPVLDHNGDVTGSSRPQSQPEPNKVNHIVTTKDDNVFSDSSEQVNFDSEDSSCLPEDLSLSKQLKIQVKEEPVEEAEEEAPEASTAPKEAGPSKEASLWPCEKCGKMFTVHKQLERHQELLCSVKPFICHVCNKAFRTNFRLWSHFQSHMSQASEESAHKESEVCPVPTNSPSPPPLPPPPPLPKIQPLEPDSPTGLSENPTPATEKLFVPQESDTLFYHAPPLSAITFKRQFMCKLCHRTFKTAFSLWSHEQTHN
Summary of the method: as §1

ZBTB43 = ZBTB43 (UniProt O43298)
Sequence of ZBTB43 (O43298 whole entry, looked up): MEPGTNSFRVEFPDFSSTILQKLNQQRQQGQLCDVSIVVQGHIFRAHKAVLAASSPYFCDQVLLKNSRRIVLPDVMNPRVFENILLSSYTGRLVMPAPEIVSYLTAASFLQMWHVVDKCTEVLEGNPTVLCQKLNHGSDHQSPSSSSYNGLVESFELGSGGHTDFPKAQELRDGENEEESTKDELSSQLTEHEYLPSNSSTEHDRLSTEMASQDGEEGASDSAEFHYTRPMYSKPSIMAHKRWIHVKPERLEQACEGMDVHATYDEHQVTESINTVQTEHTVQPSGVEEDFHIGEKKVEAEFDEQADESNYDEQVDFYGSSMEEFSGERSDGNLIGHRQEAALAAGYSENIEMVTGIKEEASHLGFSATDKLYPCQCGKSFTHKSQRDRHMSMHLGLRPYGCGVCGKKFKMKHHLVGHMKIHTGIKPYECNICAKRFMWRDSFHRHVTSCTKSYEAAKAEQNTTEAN
Summary of the method: as §1

ZC3H18 = ZC3H18 (UniProt Q86VM9)
Summary of the method: as §1

ZC3H8 = ZC3H8 (UniProt Q8N5P1)
Sequence of ZC3H8 (Q8N5P1 whole entry, looked up): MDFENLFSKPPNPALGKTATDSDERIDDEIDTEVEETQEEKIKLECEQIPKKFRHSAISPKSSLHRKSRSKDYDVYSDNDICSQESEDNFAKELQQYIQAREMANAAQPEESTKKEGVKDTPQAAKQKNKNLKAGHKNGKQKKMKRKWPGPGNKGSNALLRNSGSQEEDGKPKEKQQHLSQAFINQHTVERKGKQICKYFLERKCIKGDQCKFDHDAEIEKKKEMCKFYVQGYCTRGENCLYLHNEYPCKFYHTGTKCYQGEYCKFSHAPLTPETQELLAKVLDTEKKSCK
Summary of the method: as §1

ZC3HC1 = ZC3HC1 (UniProt Q86WB0)
Sequence of ZC3HC1 (Q86WB0 whole entry, looked up): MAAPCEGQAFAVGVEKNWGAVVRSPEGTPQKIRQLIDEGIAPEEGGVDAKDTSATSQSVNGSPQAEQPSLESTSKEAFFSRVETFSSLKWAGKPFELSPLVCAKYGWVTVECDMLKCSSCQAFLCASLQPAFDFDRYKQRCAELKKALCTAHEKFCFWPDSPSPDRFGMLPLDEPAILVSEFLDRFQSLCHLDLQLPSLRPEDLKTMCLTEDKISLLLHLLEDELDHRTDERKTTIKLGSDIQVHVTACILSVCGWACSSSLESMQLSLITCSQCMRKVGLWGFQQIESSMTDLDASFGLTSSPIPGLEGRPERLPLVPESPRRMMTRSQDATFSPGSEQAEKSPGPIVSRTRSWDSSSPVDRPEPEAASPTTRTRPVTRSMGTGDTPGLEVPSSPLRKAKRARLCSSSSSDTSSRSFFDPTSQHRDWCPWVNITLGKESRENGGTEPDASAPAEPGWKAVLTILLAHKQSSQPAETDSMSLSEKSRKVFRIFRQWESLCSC
Summary of the method: as §1

ZCCHC9 = ZCCHC9 (UniProt Q8N567)
Summary of the method: as §1

ZDHHC17 = ZDHHC17 (UniProt Q8IUH5)
Summary of the method: as §1

ZDHHC20 = ZDHHC20 (UniProt Q5W0Z9)
Sequence of ZDHHC20 (Q5W0Z9 whole entry, looked up): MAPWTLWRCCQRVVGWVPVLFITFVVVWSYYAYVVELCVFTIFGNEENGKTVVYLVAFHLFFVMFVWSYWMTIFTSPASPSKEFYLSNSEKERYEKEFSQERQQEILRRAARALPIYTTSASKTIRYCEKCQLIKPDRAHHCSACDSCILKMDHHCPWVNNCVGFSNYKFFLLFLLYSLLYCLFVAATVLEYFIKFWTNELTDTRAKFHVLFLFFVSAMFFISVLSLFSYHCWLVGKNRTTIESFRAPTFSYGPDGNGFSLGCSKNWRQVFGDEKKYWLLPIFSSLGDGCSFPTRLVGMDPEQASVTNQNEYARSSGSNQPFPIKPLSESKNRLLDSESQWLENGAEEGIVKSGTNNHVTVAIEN
Summary of the method: as §1

ZDHHC5 = ZDHHC5 (UniProt Q9C0B5)
Sequence of ZDHHC5 (Q9C0B5 whole entry, looked up): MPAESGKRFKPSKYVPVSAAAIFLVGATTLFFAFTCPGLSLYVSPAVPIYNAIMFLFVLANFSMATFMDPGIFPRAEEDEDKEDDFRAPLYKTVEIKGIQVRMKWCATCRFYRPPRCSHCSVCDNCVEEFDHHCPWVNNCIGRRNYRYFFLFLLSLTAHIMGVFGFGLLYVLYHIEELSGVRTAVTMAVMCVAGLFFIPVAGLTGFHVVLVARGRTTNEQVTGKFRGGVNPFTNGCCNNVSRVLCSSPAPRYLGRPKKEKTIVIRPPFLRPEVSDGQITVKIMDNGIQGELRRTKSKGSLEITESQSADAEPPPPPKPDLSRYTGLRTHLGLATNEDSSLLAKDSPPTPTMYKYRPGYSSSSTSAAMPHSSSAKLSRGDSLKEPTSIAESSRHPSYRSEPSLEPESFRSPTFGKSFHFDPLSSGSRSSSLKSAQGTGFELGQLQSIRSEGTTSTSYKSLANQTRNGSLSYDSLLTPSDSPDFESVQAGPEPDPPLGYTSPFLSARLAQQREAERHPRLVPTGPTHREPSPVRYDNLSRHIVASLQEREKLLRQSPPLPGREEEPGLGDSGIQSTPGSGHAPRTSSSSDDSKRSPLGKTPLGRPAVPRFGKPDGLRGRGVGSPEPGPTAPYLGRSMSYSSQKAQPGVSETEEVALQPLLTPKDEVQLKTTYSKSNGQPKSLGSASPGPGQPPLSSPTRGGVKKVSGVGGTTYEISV
Summary of the method: as §1

ZDHHC7 isoform 2 = ZDHHC7 isoform 2 (UniProt Q9NXF8)
Sequence of ZDHHC7 isoform 2 (Q9NXF8 whole entry, looked up, canonical isoform): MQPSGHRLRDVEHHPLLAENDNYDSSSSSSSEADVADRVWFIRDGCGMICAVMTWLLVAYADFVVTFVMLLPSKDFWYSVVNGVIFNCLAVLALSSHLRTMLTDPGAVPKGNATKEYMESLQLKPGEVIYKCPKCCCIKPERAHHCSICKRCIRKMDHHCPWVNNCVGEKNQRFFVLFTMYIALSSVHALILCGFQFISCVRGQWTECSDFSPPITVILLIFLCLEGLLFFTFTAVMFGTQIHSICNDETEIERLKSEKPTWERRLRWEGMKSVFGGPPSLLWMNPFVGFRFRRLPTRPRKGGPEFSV
Summary of the method: as §1

ZDHHC8 isoform 3 = ZDHHC8 isoform 3 (UniProt Q9ULC8)
Summary of the method: as §1

ZDHHC6 = ZDHHC6 (UniProt Q9H6R6)
Summary of the method: as §1

Compound	log2 fold change (YWHAB)	log2 fold change (YWHAQ)	log2 fold change (YWHAZ [1])	log2 fold change (YWHAZ [2])	log2 fold change (YY1)	log2 fold change (ZADH2)	log2 fold change (ZBTB21)	log2 fold change (ZBTB43)	log2 fold change (ZC3H18)	log2 fold change (ZC3H8)	log2 fold change (ZC3HC1)	log2 fold change (ZCCHC9)	log2 fold change (ZDHHC17)	log2 fold change (ZDHHC20)	log2 fold change (ZDHHC5)	log2 fold change (ZDHHC7 isoform 2)	log2 fold change (ZDHHC8 isoform 3)	log2 fold change (ZDHHC6)
C[C@@H](N)c1ccc(C(=O)Nc2ccnc3[nH]ccc23)cc1	-0.065	-0.302	0.179	-0.178	-0.071	-0.071	0.125	-0.013	-0.103	0.218	-0.213	0.359	-0.03	0.051	0.006	-0.065		
CN1CCN(CCOc2cc(OC3CCOCC3)c3c(Nc4c(Cl)ccc5c4OCO5)ncnc3c2)CC1 [saracatinib]	0.014	0.234	-0.076	0.064	0.047	0.005	-0.149	-0.147	-0.072	0.088	0.024		-0.009	-0.045	0.034	0.034	0.188	
CS(=O)(=O)CCNCc1ccc(-c2ccc3ncnc(Nc4ccc(OCc5cccc(F)c5)c(Cl)c4)c3c2)o1 [lapatinib]	-0.016	0.219	-0.051	0.197	-0.023	-0.049	0.032		0.111	0	0	0.028	-0.022	0.063	-0.072	0.034		-0.031
CC(C)N(C[C@H]1O[C@@H](n2cnc3c(N)ncnc32)[C@H](O)[C@@H]1O)[C@H]1C[C@@H](CCc2nc3cc(C(C)(C)C)ccc3[nH]2)C1 [pinometostat]	-0.031	-0.067	-0.035	-0.026	0.02	0	0.209	-0.05	0.053	0.017	-0.005	0.187	0.053	0.025	-0.02	-0.024	0.026	
c1cn2cc(-c3ccc4cn[nH]c4c3)nc(Nc3ccc(N4CCOCC4)cc3)c2n1 [entospletinib]	0.009	-0.017	0.161	0.006	0.022	0.053		0.137	0.097	-0.034	0.005	0.168	0.059	-0.02	0.071	0.027		-0.058
NC(=O)c1cnc(N[C@@H]2CCCC[C@@H]2N)nc1Nc1cccc(-n2nccn2)c1	-0.05	0.172	-0.186	0.108	-0.037	-0.025	-0.044	0.092	-0.221	0.08	-0.054	0.049	-0.003	-0.001	-0.01	-0.064		
CC(C)(C)Cn1c(N)nc2ccc(-c3[nH]c(C(C)(C)C)nc3-c3ccc(F)cc3)nc21 [ralimetinib]	-0.063	0.237	-0.031	0.145	0.002	0.169	0.121	0.012	0.03	0.047	0.035	0.017	-0.099	-0.187	-0.001	-0.033		
Cc1cccc(-c2[nH]c(C(C)(C)C)nc2-c2ccc3nccnc3c2)n1	0.021	0.05	-0.064	0.009	0.039	-0.004	-0.03	-0.04	-0.029	-0.176	0.119	-0.133	-0.095	-0.007	-0.013	0.335	-0.03	
COc1cc(C(=O)O)ccc1NC(=O)[C@@H]1N[C@@H](CC(C)(C)C)[C@](C#N)(c2ccc(Cl)cc2F)[C@H]1c1cccc(Cl)c1F [idasanutlin]	-0.053	-0.084	-0.061	-0.026	0.077	-0.235	0.026	0.002	0.23	0.109	-0.012	0.139	-0.048	-0.014	-0.111	-0.013		
CO[C@H]1C[C@@H]2CC[C@@H](C)[C@@](O)(O2)C(=O)C(=O)N2CCCC[C@H]2C(=O)O[C@H]([C@H](C)C[C@@H]2CC[C@H](n3cnnn3)[C@H](OC)C2)CC(=O)[C@H](C)/C=C(\C)[C@@H](O)[C@@H](OC)C(=O)[C@H](C)C[C@H](C)/C=C/C=C/C=C/1C [zotarolimus]	0.015	0.196	-0.072	0.107	-0.01	0.07	0.004	-0.036	0.041	0.029	0.052	-0.044	0.039	-0.15	-0.085	-0.245		
CCCS(=O)(=O)Nc1ccc(F)c(C(=O)c2c[nH]c3ncc(Cl)cc23)c1F	0.031	0.233	-0.05	0.228 (active)	0.037	-0.012	0.091		-0.019	-0.138	0.189	-0.177	-0.016	0.138	-0.009	0.014		-0.048
c1cc(OCCN2CCCCC2)cc(-c2n[nH]c3ccc(-c4nnc[nH]4)cc23)c1	-0.019	0.105	0.095	0.05	-0.052	-0.017		-0.026	-0.147	-0.104	-0.046	-0.067	0.068	0.053	-0.076	-0.191		-0.005
Cn1c2cc(S(C)=O)sc2c2cnn(Cc3cccc(N)c3)c(=O)c21 (centres undefined)	-0.068	-0.167	0.101	-0.115	0.045	-0.013	0.049	0.017	0.135	0.127	-0.135		-0.027	0.084	-0.049	0.02	0.121	
CC[C@@H]1C(=O)N(C)c2cnc(Nc3ccc(C(=O)N[C@H]4CC[C@H](N5CCN(CC6CC6)CC5)CC4)cc3OC)nc2N1C(C)C [volasertib]	0.024	-0.073	-0.173	-0.016	-0.44 (active)	0.754 (active)	-0.063		-0.085	0.207	-0.579 (active)	0.226	-0.095	0.011	0.093	-0.059		-0.094
CC(C)C[C@@H](C=O)NC(=O)[C@H](CC(C)C)NC(=O)[C@H](CC(C)C)NC(=O)OCc1ccccc1	-0.003	-0.184	0.019	-0.098	0.091	-0.045	-0.013	0.05	-0.042	0.045	-0.101	0.305	-0.057	-0.153	-0.029	-0.069		
COc1cc2nc(-c3cc(F)ccc3O)nc(N[C@@H]3CNC[C@H]3C(C)(C)O)c2cc1OC	-0.062	-0.148	0.028	-0.163	-0.268 (active)	0.045	0.022		-0.066	0.05	0.013	-0.006	0.029	-0.086	0.117	-0.012		0.018
Cc1ccc(Sc2cncc3sc(C(N)=O)cc23)cc1	-0.033	0.079	-0.019	0.123	0.01	-0.015	0.008		-0.064	-0.115	0.053	-0.109	0.038	0.014	-0.011	-0.138		0.034
